Test results published in PubChem BioAssay (Tox21).
Results filed as inconclusive are left out. Calls of active or inactive are those of the source. The call rests on the fitted dose curve.

Assay: qHTS assay to identify small molecule agonists of the AP-1 signaling pathway - cell viability counter screen (AID 1159525); further: nearly all actives have a fitted effect of over 55% in size
Conditions: ME-180 (cervical carcinoma) AP-1-bla cells viability, ATP luminescence, 5 h; series mostly up to 76.8 µM
Description: National Center for Advancing Translational Sciences [NCATS]
NIH Chemical Genomics Center [NCGC]
U.S. Environmental Protection Agency [EPA]
National Institutes of Environmental Health Sciences [NIEHS]
National Toxicology Program [NTP]
U.S. Food and Drug Administration [FDA]
Activator protein-1 (AP-1), a transcription factor, plays an important role in tumor genesis by regulating genes involved in cell proliferation, differentiation, apoptosis, and angiogenesis. AP-1 activity is induced by a complex network of signaling pathways that involves extracellular signals, such as growth factors. The AP-1 protein complex formed from c-Fos and c-Jun binding to the AP-1 response element results in transcriptional activation of genes containing such elements within their promoter.
Low molecular weight molecules have been discovered and developed to modulate various components of these signaling pathways, for example, MAP kinase inhibitors. However, many points of pathway modulation remain untested due to the lack of chemical probes making this signaling locus of general interest.
Using a beta-lactamase reporter-gene under control of the AP-1 response element, a cell-based assay [CellSensor(TM) AP-1-bla ME-180 developed by Invitrogen Corp.] was used to measure EGF-induced signaling. The Tox21 10K library compounds were measured for their ability to positively modulate the action of EC50 EGF on reporter gene activity. Compounds were screened in a 15-pt titration series in 1536-well format. The cytotoxicity of the Tox21 compound library against this cell line was tested in parallel by measuring the intra cellular ATP content in the same wells.
Tox21 Assay Protocol Summary:
2500 cells/5uL in Opti-MEM medium containing 0.5% dialyzed FBS, 0.1 mM NEAA, 1 mM sodium pyruvate and 10 mM HEPES was dispensed into 1536-well black wall/clear bottom plates using a Multidrop dispenser and cells were cultured at 37 degrees Celsius overnight. Next day 23 nL of compounds dissolved in DMSO, positive controls or DMSO were delivered to each well using a pin tool. The plates were incubated at 37 degrees Celsius for 5 hours. 1 uL of LiveBLAzerTM B/G FRET substrate (Solution A+B+C+D) was added to each well using a Flying Reagent Dispenser. After incubated at room temperature for 2.5 hours the plates were measured on an EnVision plate reader at Excitation 405nm, Emission1=460nm and Emission 2=530nm. The %Activity was determined from the ratio of 460nm/530nm.
After the plates were read for Beta-Lactamase assay on Envision; 3 ul Cell Titer Glo (Promega) was added to measure the cytotoxicity and the plates were then incubated at RT in dark for 30 min. The luminescence was read on ViewLux (Perkin Elmer, Shelton, CT) using 6 sec exposure. ViewLux data was expressed as relative luminescence units.
For primary data analysis, raw plate reads for each titration point were first normalized relative to […] EGF control (100%) and DMSO only wells (basal, 0%).
For primary data analysis for viability assay, raw plate reads for each titration point were first normalized Tetra n-octyl ammonium bromide control (-100%) and DMSO (control, 100%).

| SMILES | outcome |
| --- | --- |
| CC(C)CC(C)CC(O)CC(C)C (stereo not given) | inactive |
| CC(=O)/C=C/C1=C(C)CCCC1(C)C | inactive |
| Cc1cccc(Nc2cc(Cl)nc(SCC(=O)O)n2)c1C | inactive |
| CCCCC/C(C=O)=C\c1ccccc1 | inactive |
| O=C(OCc1ccccc1)c1ccccc1 | inactive |
| CC(=O)CCC(C)C | inactive |
| C=C(C)OC(C)=O | inactive |
| O=C(O)CN(CC(=O)O)CC(=O)O | inactive |
| NCCNc1cccc2ccccc12 | inactive |
| NC(=O)N1c2ccccc2C=Cc2ccccc21 | inactive |
| COc1ccc(C(=O)c2ccccc2)c(O)c1 | inactive |
| CC(O)COc1ccccc1 (stereo not given) | inactive |
| CC(C)(C)NCC(O)c1ccc(O)c(CO)c1 (stereo not given) | inactive |
| C=CC(=O)NC(C)(C)CS(=O)(=O)O | inactive |
| O=[N+]([O-])c1ccc(O)cc1 | inactive |
| CCCCOCCOCCOC(C)=O | inactive |
| CCCCCCCC(=O)OCC(O)CO (stereo not given) | inactive |
| NC(=O)N/N=C/c1ccc([N+](=O)[O-])o1 | inactive |
| CC1=C(/C=C/C(C)=C/C=C/C(C)=C/C(=O)O)C(C)(C)CCC1 | inactive |
| O=C(O)CCCCC1CCSS1 (stereo not given) | inactive |

| SMILES | outcome |
| --- | --- |
| CCCCCCCCCCCCCCCCCC(=O)OCC(O)CO (stereo not given) | inactive |
| CO[C@H]1C=CO[C@@]2(C)Oc3c(C)c(O)c4c(O)c(c(/C=N/N5CCN(C)CC5)c(O)c4c3C2=O)NC(=O)/C(C)=C\C=C[C@H](C)[C@H](O)[C@@H](C)[C@@H](O)[C@@H](C)[C@H](OC(C)=O)[C@@H]1C | inactive |
| CC(=O)c1ccc(S(=O)(=O)NC(=O)NC2CCCCC2)cc1 | inactive |
| O=c1cc[nH]c(=O)[nH]1 | inactive |
| CN(C)Cc1cc(CN(C)C)c(O)c(CN(C)C)c1 | inactive |
| COCC(C)N (stereo not given) | inactive |
| Cc1cccc2ccccc12 | inactive |
| CCN1CCCC1=O | inactive |
| CCN(CC)CCOC(=O)c1ccc(N)cc1 | inactive |
| N[C@@H](Cc1c[nH]c2ccccc12)C(=O)O | inactive |
| C[C@]12CC[C@@H]3c4ccc(O)cc4C[C@@H](CCCCCCCCCS(=O)CCCC(F)(F)C(F)(F)F)[C@H]3[C@@H]1CC[C@@H]2O (stereo not given in full) | inactive |
| N[C@@H](Cc1c[nH]c2ccc(O)cc12)C(=O)O | inactive |
| COc1ccc(O)cc1 | inactive |
| Cc1ccc(O)c(-n2nc3ccccc3n2)c1 | inactive |
| COCCOCCOC | inactive |
| C[C@]12C=CC(=O)C=C1CC[C@@H]1[C@@H]2C(=O)C[C@@]2(C)[C@H]1CC[C@]2(O)C(=O)CO | inactive |
| CCc1cc(C(N)=S)ccn1 | inactive |
| CC(=O)OC/C=C(C)/C=C/C=C(C)/C=C/C1=C(C)CCCC1(C)C | inactive |
| C[C@]12C[C@H](O)[C@H]3[C@@H](CCC4=CC(=O)CC[C@@]43C)[C@@H]1CC[C@@H]2C(=O)CO | inactive |
| C#C[C@]1(O)CC[C@H]2[C@@H]3CCc4cc(O)ccc4[C@H]3CC[C@@]21C | inactive |
